Laboratory results as given in the supplement of paper PMC5919970.
Where a name gives a salt, the structure may show the parent alone. The full ranking holds about 2,000 compounds; the median of “fractional viability relative to vehicle” is about 0.91, and the lowest 2% start at about 0.045. This is one part of a sample in which the lowest values are shown more often than they occur.

Test system: TYKNU
Experiment: fractional viability relative to vehicle; TYKNU is a high-grade serous ovarian cancer line; higher = less growth inhibition
Settings: 72 h
Procedure, shortened: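 TYKNU control cells or lentiCRISPRv2 knockout derivatives were plated at 500 cells per well in duplicate into drug-stamped 384-well plates holding a ~2100-compound library at 2 or 10 μM. Culture was in RPMI 1640 with 10% FBS at 37 °C in 5% CO2, with 72 h of drug treatment. Viability was measured by Cell Titer Glo luminescence, and the averaged duplicate treatment wells were normalised to duplicate control wells at the same plate position.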

[1] = 2uM, genotype: DNM1L knockout (sgDNM1L #1)
[2] = 2uM, genotype: sgCTRLA1 (non-targeting control)
[3] = 10uM, genotype: DNM1L knockout (sgDNM1L #1)
[4] = 10uM, genotype: sgCTRLA1 (non-targeting control)

SMILES | fractional viability [1] | fractional viability [2] | fractional viability [3] | fractional viability [4]
O=C(Nc1ccccc1-c1cn2c(CN3CCNCC3)csc2n1)c1cnc2ccccc2n1 | 0.608 | 0.845 | 0.0197 | 0.00961
Cc1nc(-c2cccnc2)sc1C(=O)Nc1ccccc1-c1cn2c(CN3CCOCC3)csc2n1 | 0.821 | 0.932 | 0.858 | 0.78
Cn1c2ccccc2c2c3c(c4c5ccccc5n(CCC#N)c4c21)CNC3=O | 0.64 | 1.01 | 0.671 | 0.79
Cn1cncc1[C@@](N)(c1ccc(Cl)cc1)c1ccc2c(c1)c(-c1cccc(Cl)c1)cc(=O)n2C [Tipifarnib] | 0.472 | 0.64 | 0.272 | 0.366
Cc1nnc(C(C)C)n1C1C[C@H]2CC[C@@H](C1)N2CC[C@H](NC(=O)C1CCC(F)(F)CC1)c1ccccc1 (stereo in doubt) [Maraviroc] | 0.973 | 1.15 | 0.873 | 1.03
Cc1cc(-c2ncc(CC(=O)Nc3ccc(-c4cnccn4)cn3)cc2C)ccn1 | 0.863 | 1.1 | 0.665 | 0.746
CC(C)c1onc(-c2c(Cl)cccc2Cl)c1COc1ccc(/C=C/c2cccc(C(=O)O)c2)c(Cl)c1 | 0.953 | 1.1 | 0.781 | 1.09
c1ccc(Cn2c(-c3ccc(OC[C@H](C4CCNCC4)n4c(-c5ccccc5)nc5ccccc54)cc3)nc3ccccc32)cc1 [Deltarasin] | 0.887 | 0.966 | 0.0145 | 0.0132
c1cc(-c2cnn3cc(-c4ccc(OCCN5CCCCC5)cc4)cnc23)ccn1 [Dorsomorphin (Compound C)] | 0.845 | 0.916 | 0.552 | 0.503
C/C(=N\NC(=S)N1CCC1)c1ccccn1 | 0.171 | 0.137 | 0.225 | 0.167
Fc1ccc2[nH]ccc2c1-c1nc(N2CCOCC2)c2sc(CN3CCN(CC4CC4)CC3)cc2n1 | 0.883 | 0.947 | 0.634 | 0.711
O=C(NC1CCN(CCCCC2(C(=O)NCC(F)(F)F)c3ccccc3-c3ccccc32)CC1)c1ccccc1-c1ccc(C(F)(F)F)cc1 [Lomitapide Mesylate] | 0.573 | 0.79 | 0.0435 | 0.0328
O=C1c2ccccc2C(=O)c2c1ccc(O)c2O [Alizarin] | 0.834 | 1.1 | 0.8 | 1.06
CC(=O)c1cc2c(o1)C(=O)c1ccccc1C2=O [Napabucasin] | 0.0305 | 0.0196 | 0.018 | 0.0135
O=C(O)c1cc(=O)c2ccccc2o1 [Chromocarb] | 0.948 | 1.07 | 0.923 | 1.05
Cc1ccc(NC(=O)c2cccc(C(C)(C)C#N)c2)cc1Nc1ccc2ncn(C)c(=O)c2c1 | 0.244 | 0.283 | 0.27 | 0.31
